From the supplement of paper PMC13380429 come the findings set out here.

A number with no mark means an inactive call.

This assay has as its system Vero E6 infected with SARS-CoV-2. Briefly: inhibition of SARS-CoV-2 cytopathic effect; higher = more antiviral protection, active = above 15. The conditions noted are these: 100 nM; 48 h.
Consider `N#CC(=C(/N)Sc1ccccc1N)/C(C#N)=C(/N)Sc1ccccc1N`, for which the “inhibition of SARS-CoV-2 cytopathic effect” value (from here on “inhibition”) was 2.1%.

For `CC(C)[C@@H]1C(=O)N(S(C)(=O)=O)[C@@H]2CCN(C(=O)/C=C/CN3CCCCC3)[C@H]21`, the “inhibition” value is 1.05%.

As for `O=P(O)(O)C(Cl)(Cl)P(=O)(O)O` [clodronic-acid], the “inhibition” value is 0.5%.

Consider `CCCCCCCC/C=C\CCCCCCCC(=O)NCCO` [oleoylethanolamide], for which the “inhibition” value is -0.87%.

With `COc1cc2ncc(-c3ccccc3)nc2cc1OC` [tyrphostin-AG-1296], the “inhibition” value is 0.84%.

As to `CNC[C@H](O)c1ccc(O)c(O)c1` [epinephrine], the “inhibition” value is -1.01%.

With `CC(=O)Nc1cccc(-n2c(=O)n(C3CC3)c(=O)c3c(Nc4ccc(I)cc4F)n(C)c(=O)c(C)c32)c1` [trametinib], the “inhibition” value was -14.6%.

Turning to `Cc1ccc2cc(-c3c(C)ccc(C(=O)c4c(-c5ccccc5)n(C)n(-c5ccccc5)c4=O)c3N)ccc2n1`, the “inhibition” value was -0.14%.

As to `Cc1csc2c(N[C@@H](C)CN3CCN(S(=O)(=O)c4ccc(Cl)c(Cl)c4)CC3)ncnc12` [LPA2-antagonist-1], the “inhibition” value was 1.73%.

For the compound `Cc1[nH]nc(C(F)(F)F)c1Cc1sc2c(c1C(=O)N1C[C@](C)(O)CO1)c(=O)n(C)c(=O)n2C(C)C`, the “inhibition” value is 1.71%.

With `COc1ccc(NS(=O)(=O)c2ccc(N)cc2)nn1` [sulfamethoxypyridazine], the “inhibition” value was 2.29%.

Consider `COc1ccc(C[C@H]2NC[C@H](O)[C@H]2OC(C)=O)cc1` [anisomycin], for which the “inhibition” value is 44.2% (active).

For `C=CCc1cccc(/C=N/NC(=O)CN2CCN(Cc3ccccc3)CC2)c1O`, the “inhibition” value was 4.72%.

`Cc1c(C(N)=O)cc([N+](=O)[O-])cc1[N+](=O)[O-]` [dinitolmide]: the “inhibition” value is 1.29%.

On to `CNC1CCCN(c2c(F)cc3c(=O)c(C(=O)O)cn(C4CC4)c3c2OC)C1` (configuration not stated) [balofloxacin], for which the “inhibition” value was 1.91%.

As for `CC1=NN(c2ccc(C)c(C)c2)C(=O)/C1=N\Nc1cccc(-c2cccc(C(=O)O)c2)c1O` [eltrombopag], the “inhibition” value is 2.06%.

For the compound `O=C(NCCCN1CCOCC1)c1ccc(Cl)cc1` [eprobemide], the “inhibition” value was 4.31%.

`O=c1c(O)c(-c2ccc(O)cc2)oc2cc(O)cc(O)c12` [kaempferol]: the “inhibition” value is -1.58%.

With `CCCCCCCCCCCCCCCCCCN(CCCCCCCCCCCCCCCCCC)CCCN(CCO)CCO` [avridine], the “inhibition” value was -5.76%.

In the case of `O=C1NC(=O)c2c1c1c3ccccc3[nH]c1c1[nH]c3ccccc3c21` [arcyriaflavin-a], the “inhibition” value was -3.16%.

Regarding `CC(=O)OC[C@H]1O[C@@H](n2ccc(=O)[nH]c2=O)[C@H](OC(C)=O)[C@@H]1OC(C)=O` [uridine-triacetate], the “inhibition” value is 0.84%.

`O=C(NC1CCOCC1)c1ccc(-c2cc(-c3c[nH]nc3-c3ccccn3)ccn2)cc1`: the “inhibition” value was 0.23%.

For `O=C(NCC1CCCCN1)c1cc(OCC(F)(F)F)ccc1OCC(F)(F)F` (configuration not stated) [flecainide], the “inhibition” value was -0.28%.

For `O=C1Nc2ccccc2/C1=C1/Nc2ccccc2C1=O` [indirubin], the “inhibition” value was -0.33%.

With `c1cnc2c([O][Ga]([O]c3cccc4cccnc34)[O]c3cccc4cccnc34)cccc2c1` [gallium-triquinolin-8-olate], the “inhibition” value was -0.49%.

On to `CN1CCCC(n2nc(Cc3ccc(Cl)cc3)c3ccccc3c2=O)CC1` (configuration not stated) [azelastine], for which the “inhibition” value is -3.43%.

For `C[C@H]1C[C@@H]2[C@H]([C@@H](O)C[C@@]3(C)[C@H]2CC[C@]3(O)C(=O)COC(=O)CCC(=O)O)[C@@]2(C)C=CC(=O)C=C12` [methylprednisolone-sodium-succinate], the “inhibition” value is 0.5%.

In the case of `CN1C[C@@H](NS(=O)(=O)N(C)C)C[C@@H]2c3cccc4c3c(cn4C)C[C@H]21` [mesulergine], the “inhibition” value was 0.56%.

On to `CCS(=O)(=O)N(Cc1cccnc1)c1cccc(-c2ccc(C#N)cc2)c1`, for which the “inhibition” value is 1.23%.

For `COC(=O)[C@@H]1C[C@H](OC(C)=O)C(=O)[C@H]2[C@@]1(C)CC[C@H]1C(=O)O[C@H](c3ccoc3)C[C@]21C` [salvinorin-A], the “inhibition” value was -1.61%.

Turning to `O=C(O)c1ccccc1Nc1cccc(OCc2ccc3ccccc3n2)c1`, the “inhibition” value was 0.56%.

Consider `C/C=C/c1cc(OC)c(OC)cc1OC` [alpha-asarone], for which the “inhibition” value was -3.56%.
